# In PMC5540273 (PLoS ONE, 2017):
# Several values for one entry are separate records, joined by “and”; a condition that tells them apart may be missing. Equal values may be shown once. Read-outs that look alike come from different tables or passages of the source.
# Legend:
# MERTK = details: concentration: 1 μM, replicates: in singlicate; n = 1
# MET = details: concentration: 1 μM, replicates: in singlicate; n = 1
# MINK = tested on: T1, MINK; details: concentration: 1 μM, replicates: in singlicate, n = 1
# T1 construct: gene MINK1
# MKK7 = details: concentration: 1 μM, replicates: in singlicate, n = 1
# MKNK1 = details: concentration: 1 μM, replicates: in singlicate; n = 1
# MKNK2 = details: concentration: 1 μM, replicates: in singlicate, n = 1
# MLCK = tested on: T2, MLCK; details: concentration: 1 μM, replicates: in singlicate; n = 1
# T2 construct: gene MYLK3
# MLK1 = tested on: T3, MLK1; details: concentration: 1 μM, replicates: in singlicate; n = 1
# T3 construct: gene MAP3K9
# MLK2 = details: concentration: 1 μM, replicates: in singlicate, n = 1
# MLK3 = details: concentration: 1 μM, replicates: in singlicate, n = 1
# 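Further: KINOMEscan kinase panel screen.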
SMILES,%Inh (MERTK),%Inh (MET),%Inh (MINK),%Inh (MKK7),%Inh (MKNK1),%Inh (MKNK2),%Inh (MLCK),%Inh (MLK1),%Inh (MLK2),%Inh (MLK3),%Inh (MINK; 1 µM),%Inh (MKK7; 1 µM),%Inh (MKNK2; 1 µM),%Inh (MLK2; 1 µM),%Inh (MLK3; 1 µM)
Fc1cccc(COc2ccc(Nc3ncnc4sc(-c5ccc[nH]5)cc34)cc2Cl)c1 [GW707818],10%,0%,16%,8%,12%,2%,0%,7%,0%,2%,–,–,–,–,–
O=C(c1ccc(-c2cc(-c3c[nH]nc3-c3ccccn3)ccn2)cc1)N1CCCC1 [GW792479],0%,23%,30%,0%,0%,0%,0%,14%,14%,3%,–,–,–,–,–
CCc1nc(-c2cccc(N(C)S(=O)(=O)c3ccccc3)c2)c(-c2ccnc(Nc3ccc(N4CCN(C(C)=O)CC4)nc3)n2)s1 [GSK1645895],11%,0%,18%,0%,0%,6%,0%,0%,0%,0%,–,–,–,–,–
Cl.O=S(=O)(c1cccc(F)c1)c1ccc(Nc2ncnc3cc(Br)sc23)cc1Cl [GSK306886],37%,0%,0%,0%,11%,11%,0%,0%,0%,2%,–,–,–,–,–
COc1ccc(-c2nc3n(c2-c2ccncc2)CCC3)cc1 [SKF-104493],0%,0%,–,–,0%,–,0%,0%,–,–,5% and 19%,14% and 19%,19% and 0%,0% and 4%,9% and 24%
OCCOCCn1ccc2ncnc(Nc3ccc(Oc4cccc(Cl)c4)c(Cl)c3)c21,0%,0%,0%,0%,0%,3%,0%,0%,37%,22%,–,–,–,–,–
Nc1nc(-c2cccnc2)c(-c2ccnc3ccccc23)s1 [GW684083],0%,0%,51%,0%,1%,0%,30%,0%,0%,7%,–,–,–,–,–
CCc1nc(-c2cccc(C)c2)c(-c2ccnc(NC(=O)c3ccccc3)c2)s1,3%,2%,61%,0%,0%,8%,0%,0%,16%,0%,–,–,–,–,–
CCC(CC)(CC)n1cnc2c(N)ncnc21 [SKF-97620],40%,0%,15%,0%,0%,10%,0%,0%,3%,1%,–,–,–,–,–
Fc1cccc(COc2ccc(Nc3ncnc4nn5ccccc5c34)cc2Cl)c1 [GW689066],6%,0%,0%,0%,4%,0%,4%,0%,0%,0%,–,–,–,–,–
CNc1nccc(-c2c(-c3ccc(F)cc3)ncn2CCCN2CCOCC2)n1 [SB-222516],19%,3%,15%,0%,3%,0%,1%,33%,10%,0%,–,–,–,–,–
Cc1ccc(NC(=O)c2cccc(C#N)c2)cc1-c1ccc(C(=O)Nc2ccncc2)cc1 [GSK1398463],0%,0%,0%,0%,0%,23%,0%,0%,24%,0%,–,–,–,–,–
C[C@@H]1CCN(C(=O)CO)C[C@@H]1N(C)c1ncnc2[nH]ccc12,0%,0%,0%,0%,0%,0%,14%,0%,35%,8%,–,–,–,–,–
O=C(NCCCN1CCCC1=O)c1cnc(NCc2cc(Cl)ccc2Cl)nc1NC1CCNCC1,63%,0%,0%,0%,0%,0%,11%,0%,0%,0%,–,–,–,–,–
O=C(Nc1n[nH]c2nc(-c3ccco3)c(Br)cc12)c1ccc(CN2CCCC2)cc1.O=C(O)[C@H](O)[C@@H](O)C(=O)O [SB-742352],22%,0%,0%,0%,0%,0%,69%,0%,0%,10%,–,–,–,–,–
COC(=O)c1cccc(NC(=O)NCCNc2ccnc(Nc3ccc(F)cc3)n2)c1 [GSK1379883],18%,0%,0%,0%,7%,5%,0%,0%,8%,6%,–,–,–,–,–

SMILES,%Inh (MERTK),%Inh (MET),%Inh (MINK),%Inh (MKK7),%Inh (MKNK1),%Inh (MKNK2),%Inh (MLCK),%Inh (MLK1),%Inh (MLK2),%Inh (MLK3),%Inh (MINK; 1 µM),%Inh (MKK7; 1 µM),%Inh (MKNK2; 1 µM),%Inh (MLK2; 1 µM),%Inh (MLK3; 1 µM)
COc1cc2c(Nc3cccc(NC(=O)c4ccccc4)c3)ncnc2cc1OCCCN1CCOCC1 [GSK223810],20%,1%,0%,0%,23%,9%,0%,0%,23%,13%,–,–,–,–,–
Nc1nccc2scc(-c3ccc4c(c3)CCN4C(=O)Cc3cc(F)ccc3F)c12 [GSK2587663],0%,0%,18%,0%,0%,4%,4%,0%,0%,15%,–,–,–,–,–
FC(F)(F)c1ccc(-c2cc(-c3c[nH]nc3-c3ccccn3)ccn2)cc1 [GW599550],0%,14%,75%,0%,7%,0%,7%,10%,0%,21%,–,–,–,–,–
N#Cc1ccc(Oc2ccc(Nc3ncnc4cc[nH]c34)cc2Cl)cc1,0%,11%,31%,0%,0%,20%,8%,0%,0%,0%,–,–,–,–,–
O=C(Nc1ccccc1)Nc1ccc(Oc2ccc3nccn3n2)cc1,16%,1%,38%,0%,14%,0%,0%,15%,0%,0%,–,–,–,–,–
CS(=O)(=O)CCNCc1ccc(-c2ccc3ncnc(Nc4ccc(OCc5ccccc5)c(Cl)c4)c3c2)o1.Cl [GW574783],5%,0%,0%,71%,26%,0%,0%,0%,31%,10%,–,–,–,–,–
COc1ccc(-c2oc3ncnc(N)c3c2-c2ccc(OC)cc2)cc1 [SB-589132],29%,0%,0%,0%,25%,41%,23%,0%,0%,0%,–,–,–,–,–
Clc1cc(Nc2ncnc3cc[nH]c23)ccc1OCc1ccccn1,0%,4%,33%,5%,35%,22%,0%,0%,2%,0%,–,–,–,–,–
Cl.Cn1ccc(-c2cccc(Nc3ccnc4cc(-c5nccs5)ccc34)c2)n1 [GW525701],23%,0%,54%,0%,7%,1%,14%,0%,0%,0%,–,–,–,–,–
Fc1ccc(Nc2nccc(-c3c(-c4ccc(Cl)cc4)nn4ncccc34)n2)cc1F [GW829058],0%,3%,14%,23%,0%,2%,9%,2%,12%,4%,–,–,–,–,–
Cl.Fc1ccccc1COc1ccc(Nc2ncnc3ccc(-c4nnc(C(F)(F)F)o4)cc23)cc1Cl [GW424170],10%,0%,0%,0%,0%,0%,0%,0%,0%,3%,–,–,–,–,–
COC(=O)c1c(-c2ccccc2)c2cc(Cl)ccc2c(=O)n1Cc1ccc(S(C)(=O)=O)cc1,8%,0%,0%,0%,0%,0%,0%,0%,0%,4%,–,–,–,–,–
Cc1ccc(O)cc1Nc1cc(C(F)(F)F)nc2ccc(-c3ccncc3)cc12 [GW630823],21%,6%,0%,0%,0%,0%,12%,4%,2%,0%,–,–,–,–,–
COc1ccc(NC(=O)Nc2ccc(C)c(-c3ccc(C(=O)Nc4ccncc4)cc3)c2)cc1 [GSK1398475],31%,0%,5%,0%,6%,0%,0%,0%,0%,0%,–,–,–,–,–
Cn1ccc2ncnc(Oc3ccc(NC(=O)Nc4cccnc4)c(Cl)c3)c21,6%,15%,0%,0%,10%,0%,0%,14%,2%,0%,–,–,–,–,–
